Screening results deposited in PubChem by Broad Institute.
Only a sample is shown.
aSyn 5UTR act: Activators working through SNCA 5'UTR binding (MLPCN); alpha-synuclein 5'UTR reporter, activators screen; activity score, % (tested at 7.5 µM), hits read low; actives 7.1% (n = 300,000); AID 1814; in the data active = activity score below about -60%
Of the large screens only hits and unclear results are named; the others gave an inactive call.

CC(C)C(=O)NC(c1ccco1)c1ccc2cccnc2c1O (stereo unspecified)	none
N/C(=N\OC(=O)c1ccc(Br)o1)c1cccnc1	aSyn 5UTR act -143
CCN(CC)c1ccc(/C=C2\SC(N)=NC2=O)cc1	aSyn 5UTR act -114
N#CCCN/N=C(/Cc1nc2ccccc2[nH]1)c1ccc(Cl)cc1	aSyn 5UTR act -67
COc1cc(NC(=S)N2CCOCC2)c(OC)cc1Cl	aSyn 5UTR act -211.2
COc1ccccc1N=Nc1[nH]c2ccc(C)cc2c1O	aSyn 5UTR act -169
O=C(CSc1ccc(-c2ccco2)nn1)c1ccccc1	aSyn 5UTR act -87.8
O=C(N/N=C/c1ccncc1)c1nc2ccccc2c(=O)[nH]1	aSyn 5UTR act -66
CCn1c2ccccc2c2cc(NC(=O)c3cc(OC)cc(OC)c3)ccc21	none
Cc1nc(C(C)NC(=O)CCc2nnc(CCCc3ccccc3)o2)c(C)s1 (stereo unspecified)	aSyn 5UTR act -174
Cc1cc(/C(N)=N/OC(=O)c2cccc(Cl)c2)no1	aSyn 5UTR act -192.7
COc1ccccc1N1CCN(/N=C/c2ccc(Cl)c([N+](=O)[O-])c2)CC1	aSyn 5UTR act -127.6
Cc1csc2nc(CCNS(=O)(=O)c3cccs3)cn12	aSyn 5UTR act -141.1
O=C(Nc1ccc2c(c1)nc1n2CCOC1)c1ccccc1	aSyn 5UTR act -80
CCC(=O)Nc1cccc(C(=O)/C=C/c2cc(Br)ccc2OC)c1	aSyn 5UTR act -125.2
O=C(O)C(=O)/C(=C\c1cccc(Cl)c1)c1ccc2ccccc2n1	aSyn 5UTR act -80.1
COc1cccc2cc(-c3nc4ccccc4o3)c(=O)oc12	aSyn 5UTR act -169.3
COc1ccc(NC(=O)Nc2ccc(N(C)C)cc2)cc1	aSyn 5UTR act -124
CCOC(=O)c1c(C)[nH]c(C(=O)OCC(=O)Nc2sccc2C(N)=O)c1C	aSyn 5UTR act -119
S=C1NC(c2ccccc2)=NCN1c1ccccc1	aSyn 5UTR act -66
Cc1ccc(-c2csc(N)n2)s1	aSyn 5UTR act -71
c1ccc(-n2ncc3c(NCCCN4CCOCC4)ncnc32)cc1	aSyn 5UTR act -96.7
O=[N+]([O-])c1cc(-c2ccc(C(=S)N3CCOCC3)o2)ccc1Cl	aSyn 5UTR act -72
c1ccc2c(-n3cccn3)cccc2c1	aSyn 5UTR act -83
CCOC(=O)c1c(C)nc2c3ccccc3ccn12	aSyn 5UTR act -91
O=[N+]([O-])c1ccc(N=Nc2c(Cl)cc(O)cc2Cl)cc1	none
CC(=O)Nc1nc(COc2ccc3ccccc3c2)cs1	aSyn 5UTR act -148
Clc1ccccc1Nc1nc(-c2cccnc2)cs1	aSyn 5UTR act -185
O=C(Nc1nncs1)c1ccc2c(c1)OCO2	aSyn 5UTR act -83.2
Cn1ncc2c(O/N=C(\N)c3ccc(C(C)(C)C)cc3)ncnc21	none
O=C(c1cc(COc2ccc3ncccc3c2)on1)N1CCC[C@H]1CO	aSyn 5UTR act -67
COCCCNc1oc(/C=C/c2ccccc2)nc1C#N	aSyn 5UTR act -114
Cc1ccc(-c2csc(NC(=O)c3ccc(Br)cc3)c2C(=O)O)cc1	aSyn 5UTR act -91
O=C(/C=C/Nc1ccc(F)c(Cl)c1)c1ccccc1	aSyn 5UTR act -211
CC(=O)Nc1ccc2cc3ccc(NC(C)=O)cc3nc2c1	aSyn 5UTR act -73
N#CC1=C2SC=C(c3ccc(Br)cc3)N2CCCC1=O	aSyn 5UTR act -257.0
Brc1ccc(-c2nc(-c3ccncc3)no2)o1	aSyn 5UTR act -188
CCN(CC)c1ccc(/C=N/NC(=O)Nc2nonc2N)cc1	aSyn 5UTR act -78
CCS(=O)(=O)Nc1cccc(-c2nc3cccnc3s2)c1	aSyn 5UTR act -62.0
CCOc1ccc(N(CC(=O)Nc2ccc(C)c(C)c2)S(C)(=O)=O)cc1	aSyn 5UTR act -171
CN(C)CCNC(=O)c1cc2c(s1)-c1ccc(Cl)cc1SC2	none
CCOC(=O)c1sc2nc(-c3cccnc3)ccc2c1N	aSyn 5UTR act -149.9
Cc1cc(NCC2CCCCC2)nc2ccccc12	aSyn 5UTR act -69
CCOC(=O)c1c(C)[nH]c(N=Nc2ccc(C)cc2)c1C	aSyn 5UTR act -271
CN(c1nc(-c2ccc(Br)cc2)cs1)C1CCS(=O)(=O)C1 (stereo unspecified)	aSyn 5UTR act -112
Cc1nc(C#N)c(N/N=C/c2cccc(Cl)c2)o1	aSyn 5UTR act -126
N/C(=N\OC(=O)c1ccc(Cl)cc1)c1ccccn1	none
COc1ccc(/C=C2\N=C(SC)N(C)C2=O)cc1	aSyn 5UTR act -63
CC(=O)Nc1ccc2nc(NC(=O)c3cccnc3)sc2c1	aSyn 5UTR act -91.6
CSc1nsc(SCC(=O)Nc2ccc3c(c2)OCCO3)n1	aSyn 5UTR act -136
CC(C)c1ccc(C2C3CSCC=C3C(C#N)=C(N)C2(C#N)C#N)cc1 (stereo unspecified)	aSyn 5UTR act -84
CN(C)c1ccc(NC(=O)c2ccc3nc[nH]c3c2)cc1	aSyn 5UTR act -125.6
CC(C)(C)OC(=O)N/N=C\c1ccc[nH]1	aSyn 5UTR act -77
O=C(Nc1ccc(F)cc1)c1ccccc1	aSyn 5UTR act -83.3
COc1ccc(/C=C2\SC(=O)N(CCNC(=O)C3CCN(S(=O)(=O)c4cccs4)CC3)C2=O)cc1	aSyn 5UTR act -113
c1ccc(Cn2cc(CSc3ccccc3)nn2)cc1	aSyn 5UTR act -137
COc1ccc2oc(=O)c(C(=O)Nc3ccccc3C)cc2c1	aSyn 5UTR act -199
Cc1ccc(NC(=O)NC(=S)NC(=O)c2ccccc2)cc1	aSyn 5UTR act -125.3
Cc1cc(C)nc(Nc2n[nH]c(-c3ccc(N)cc3)n2)n1	aSyn 5UTR act -140.2
Cn1c(C(=O)NCc2cccs2)cc2oc3ccccc3c21	aSyn 5UTR act -261.5
O=C(/C=C/c1cccs1)Nc1cccc(NC(=O)/C=C/c2cccs2)n1	aSyn 5UTR act -181
O=C(NCCc1cnn(-c2ccccc2)c1)c1cc(COc2c(F)cccc2F)on1	aSyn 5UTR act -79.6
COc1ccc(-c2csc(NC(=O)c3ccc(C(C)(C)C)cc3)c2C(=O)O)cc1	none
Cn1c(CO)cnc1SCC(=O)c1ccc(F)cc1	aSyn 5UTR act -65.2
Clc1cccc(OCc2nnc(-c3ccccc3Br)o2)c1	aSyn 5UTR act -67.9
O=C(Nc1ccc(Cl)cc1)Nc1ccc(-c2cnco2)cc1	aSyn 5UTR act -85
Cc1ccccc1Nc1nnc(SCC(=O)NC(=O)Nc2ccc3c(c2)OCCO3)s1	aSyn 5UTR act -85.6
COc1ccc(-n2cc(-c3ccccc3)[nH]c2=S)cc1	aSyn 5UTR act -91
O=C(NCc1ccco1)c1noc2c1CCCCC2	aSyn 5UTR act -76.7
COc1ccc(S(=O)(=O)NCc2ccccn2)cc1NC(=O)c1ccccc1	aSyn 5UTR act -62
Cc1nc(S(=O)(=O)N(C)c2ccccc2)c(C#N)c(C)c1Cl	aSyn 5UTR act -77
C/C(=N\NC(=O)c1ccccc1)c1ccccc1Br	aSyn 5UTR act -101.7
CC(=O)N/N=C(/C)c1ccc(NC(=O)c2csc(C)c2C)cc1	aSyn 5UTR act -113
Cc1ccc(Nc2nc3nonc3[nH]c2=O)cc1Cl	aSyn 5UTR act -72.1
COc1ccccc1/C=N/NC(=O)c1csc(C)c1C	aSyn 5UTR act -78
Cc1cccc(NC(=O)c2n[nH]c([N+](=O)[O-])c2Br)c1C	aSyn 5UTR act -62
CCOC(=O)c1c(C)[nH]c(C(=O)CSc2nccc(C)n2)c1C	aSyn 5UTR act -129
Cc1ccc(NCCC(=O)c2ccccc2)cc1Cl	aSyn 5UTR act -134
CCOc1cc(C2c3c(n[nH]c3C)C(=O)N2c2ccc(Br)cc2)ccc1O (stereo unspecified)	aSyn 5UTR act -62
O=[N+]([O-])c1cc(-c2nnc(C34CC5CC(CC(C5)C3)C4)o2)cc([N+](=O)[O-])c1	aSyn 5UTR act -97
